For 38 compounds, growth inhibition results are on record in PubChem BioAssay (NCI).

SMILES strings stand for the structures. Where “and” joins values, the source holds several entries; their conditions need not be identical. Equal values may be shown once. The panel holds about 79,000 compounds, 15% with a hit somewhere; the sample as a whole holds those more often. A number with no mark means an inactive call. Calls of active or inactive are those of the source. Cut-off read from the data, not from the text of the source: active = growth inhibition above about 70%; inactive = the rest.

The nature of assay [1]: NCI Yeast Anticancer Drug Screen. Data for the rad50 strain (AID 155).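 Note: 0% = growth of vehicle-only cultures of the same strain.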 The following applies: S. cerevisiae rad50 strain growth inhibition, stronger effect = higher value; at 50.0 µM unless noted. The method in brief: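 Readout: growth inhibition relative to vehicle-treated cultures. Compound exposure was carried out in a genetically defined yeast strain deficient in DNA damage repair.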

Assay [2] can be described thus: NCI Yeast Anticancer Drug Screen. Data for the mec2-1 strain (AID 157). The following applies: S. cerevisiae mec2-1 strain, stronger effect = higher value; at 50.0 µM unless noted. The method, boiled down:
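Growth inhibition is read against vehicle-treated controls after compound exposure of the mec2-1 yeast strain, which is defective in DNA damage repair or cell cycle control.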

Assay [3] can be described thus: NCI Yeast Anticancer Drug Screen. Data for the sgs1 mgt1 strain (AID 161).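 Note: 0% = growth of cultures given vehicle only.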 The following applies: S. cerevisiae sgs1 mgt1 strain, stronger effect = higher value; at 50.0 µM unless noted. The method, boiled down:
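Percent growth inhibition was derived by comparing compound-exposed mutant yeast with vehicle-exposed cultures. The strain carries alterations in DNA damage repair.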

The nature of assay [4]: NCI Yeast Anticancer Drug Screen. Data for the cln2 rad14 strain (AID 165).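 Note: 0% = growth equal to vehicle treated cultures.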 The following applies: S. cerevisiae cln2 rad14 strain, stronger effect = higher value; at 50.0 µM unless noted. The method, boiled down: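 Growth inhibition, relative to vehicle-treated controls, is the read-out. The test organism is a yeast strain with defined genetic alterations, cln2 rad14.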
Assay [5] in a line: NCI Yeast Anticancer Drug Screen. Data for the bub3 strain (AID 167). The following applies: S. cerevisiae bub3 mutant strain, stronger effect = higher value; at 50.0 µM unless noted. The method in brief: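 Readout: yeast growth inhibition, expressed relative to vehicle-only wells. The test organism is a mutant strain from a panel with lesions in DNA repair or checkpoint genes.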
A short description of assay [6]: NCI Yeast Anticancer Drug Screen. Data for the mlh1 rad18 strain (AID 175). The following applies: S. cerevisiae mlh1 rad18 strain growth inhibition, stronger effect = higher value; at 50.0 µM unless noted. The method, boiled down: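 Cells of a genetically altered yeast strain, deficient in DNA damage repair, were treated with compound. Their growth was then compared with that of vehicle-treated cultures to give inhibition.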

Take `N#CC1C(=O)C(=O)N(c2ccccc2)C1=O` (stereo not drawn): the growth inhibition in assay [1] is -6.1%; in assay [2], -6.85%; in assay [3], -24.7%; in assay [4], 3.15%; in assay [5] it was -1.85%; in assay [6] it was -6.25%.

For `CCOc1ccc2nc(NC(=O)C(=O)C(c3cnc4ccccc4n3)[N+](=O)[O-])sc2c1` (stereo not drawn), the growth inhibition was 23.6% in assay [1]; -13.4% in assay [2]; 24.4% in assay [3]; 8.95% in assay [4]; -22.4% in assay [5]; 13.8% in assay [6].

Take `Nc1ccc(N)c2c(O)c3ccccc3c(O)c12`: the growth inhibition in assay [1] was 5.2%; in assay [2] it was 11.8%; in assay [3] it was 12.9%; in assay [4], -1.8%; in assay [5] it was 1.8%; in assay [6] it was 22%.

As for `O=C(OC1OCC(OCc2ccccc2)C(OCc2ccccc2)C1OCc1ccccc1)c1ccccc1` (stereo not drawn), the growth inhibition is 22.6% in assay [1]; -21.5% in assay [2]; -3.9% in assay [3]; -24.3% in assay [4]; -4.2% in assay [5]; -9.15% in assay [6].

`COc1cc2c(=O)[nH]c3cc(N)ccc3c2cc1N`: the growth inhibition in assay [1] is 9.6%; in assay [2], 7.9%; in assay [3], -4.2%; in assay [4] it was -7.8%; in assay [5], -3.95%; in assay [6], 0.6%.

On to `CCOCC(Br)C(OCC)OCC` (stereo not drawn), for which the growth inhibition in assay [1] is 19.2%; in assay [2] it was -6.65%; in assay [3], 8.15%; in assay [4], 20.9%; in assay [5] it was 0.45%; in assay [6] it was 26.1%.

As for `C=C(C)C(=O)Oc1ccccc1/C=C/C(=O)CCCCCC`, the growth inhibition in assay [1] is -8.45%; in assay [2], -14.1%; in assay [3], -20.4%; in assay [4], -9.1%; in assay [5], -11%; in assay [6], 4.4%.

With `C=CCCC(=O)CC(=O)OCc1ccccc1`, the growth inhibition in assay [1] is -7.2%; in assay [2] it was -31%; in assay [3] it was -1.15%; in assay [4] it was 8.05%; in assay [5], -37%; in assay [6] it was 16.1%.

`Cc1ccc(OC(=O)Oc2ccc(C)cc2)cc1`: the growth inhibition in assay [1] was 18.8%; in assay [2], 1.9%; in assay [3] it was 4.35%; in assay [4], -6.9%; in assay [5] it was 7.05%; in assay [6], 18%.

Take `O=C(Nc1ccc(Cl)cc1)Nc1nnc(-c2cccc(Cl)c2)o1`: the growth inhibition in assay [1] is 5.8%; in assay [2], 5.75%; in assay [3], 26.9%; in assay [4], -51.9%; in assay [5], 0.2%; in assay [6], 15%.

Take `Cc1ccc(SCC(O)=C2C(=O)CCCC2=O)cc1`: the growth inhibition was -11.4% in assay [1]; -12.3% in assay [2]; 15.1% in assay [3]; -0.45% in assay [4]; -2.25% in assay [5]; -7.45% in assay [6].

Take `CCCCCCCCCCCCCCCCCCOc1ccccn1`: the growth inhibition in assay [1] is -9.8%; in assay [2], -32.1%; in assay [3], -9.75%; in assay [4] it was 2.55%; in assay [5], -17.9%; in assay [6], 3.25%.

`CSC(=S)N/N=C(\C)c1cccs1`: the growth inhibition is 7.05% in assay [1]; 1.85% in assay [2]; 4.75% in assay [3]; -50.9% in assay [4]; -47.5% in assay [5]; 10.8% in assay [6].

As to `Nc1ccc(C(=O)O)cc1N`, the growth inhibition in assay [1] was 17.5%; in assay [2] it was 46.6%; in assay [3], 15.4%; in assay [4] it was 15.3%; in assay [5], 1.45%; in assay [6], 45.5%.

`CCN(CC)CC(=O)Nc1cc(Cl)ccc1OC`: the growth inhibition was -4% in assay [1]; -19.8% in assay [2]; -5.75% in assay [3]; -35.3% in assay [4]; 8.9% in assay [5]; -6.25% in assay [6].

Regarding `O=C(NO)/C(CC(=O)c1cccc(O)c1)=N\O`, the growth inhibition in assay [1] is -7.05%; in assay [2], 10.1%; in assay [3] it was -7.35%; in assay [4] it was -8.55%; in assay [5], -11.1%; in assay [6], 5.5%.

Regarding `NC(=S)N/N=C/c1ccc(N)cn1`, the growth inhibition in assay [1] was -4.2%; in assay [2] it was 17%; in assay [3], -0.5%; in assay [4], 0.25%; in assay [5] it was 8.15%; in assay [6], -8.8%.

`O=C1/C(=C/c2ccc(O)cc2)CCc2ccccc21`: the growth inhibition in assay [1] was -21.6%; in assay [2], -6.35%; in assay [3], -2.1%; in assay [4] it was 2.75%; in assay [5], 11.9%; in assay [6] it was -34.2%.

With `COc1ccc(/C=C2\N=C(N3CCCC(CO)C3)NC2=O)cc1` (stereo not drawn), the growth inhibition in assay [1] is -35.1%; in assay [2], -2.4%; in assay [3], 8.3%; in assay [4], 1.9%; in assay [5], -3.85%; in assay [6], -34%.

On to `O=C(CCCCCCCC(=O)NO)NO`, for which the growth inhibition is -10.8% in assay [1]; 6.6% in assay [2]; 12.8% in assay [3]; 3.65% in assay [4]; 2.5% in assay [5]; -9.4% in assay [6].

As to `C=C1C2CCC(C2)C1(C)CC/C=C(/C)CO` (stereo not drawn) (tested in a mixture with another compound), the growth inhibition in assay [1] was 34.4% and 47.7%; in assay [2], 9.65% and 7.15%; in assay [3], 33.2% and 41.6%; in assay [4], 20.2% and 7.3%; in assay [5], 35.5% and 19.8%; in assay [6] it was 16.4% and 26.4%.

On to `Cc1cc(N(CCC#N)CCC#N)ccc1N=Nc1ccc(S(N)(=O)=O)cc1`, for which the growth inhibition in assay [1] is -39.6%; in assay [2], -9.45%; in assay [3], -12.4%; in assay [4] it was 3.65%; in assay [5], 0.55%; in assay [6], 0.8%.

Consider `CC1=C2CC(C)(C)CC(=O)C2(C)CCC1=O` (stereo not drawn), for which the growth inhibition is 4.2% in assay [1]; -6.55% in assay [2]; 11.9% in assay [3]; 25.6% in assay [4]; -2.85% in assay [5]; 27.8% in assay [6].

Turning to `C/C(=N\O)C(=O)c1ccc(C)cc1`, the growth inhibition is -0.05% in assay [1]; -12.7% in assay [2]; 2.2% in assay [3]; -30.6% in assay [4]; -22.7% in assay [5]; -8.7% in assay [6].

`CSC(=Nc1ccccc1Cl)NC(=O)c1ccc(Br)cc1`: the growth inhibition in assay [1] is -9.65%; in assay [2], 20.7%; in assay [3], 5.7%; in assay [4] it was 19.3%; in assay [5], 7.8%; in assay [6], -8.4%.

Consider `C=CCOCn1cnc2c(N)ncnc21`, for which the growth inhibition in assay [1] was -35.9%; in assay [2] it was -59.9%; in assay [3] it was -24.1%; in assay [4], -0.6%; in assay [5], -11.3%; in assay [6], -36%.

On to `CCCOC(=O)c1ccc(O)cc1.[Cu+2]`, for which the growth inhibition is 5% in assay [1]; -13.3% in assay [2]; -14% in assay [3]; -34.4% in assay [4]; -3.05% in assay [5]; 12.7% in assay [6].

Turning to `O=C(O)c1ccccc1S(=O)Cc1ccc(Br)cc1` (stereo not drawn), the growth inhibition in assay [1] is -10.6%; in assay [2], -10.6%; in assay [3], -23.1%; in assay [4], -6.1%; in assay [5], -0.3%; in assay [6], 3.5%.

For `NC(=O)c1ccccc1OC(=O)Nc1ccc(F)c([N+](=O)[O-])c1`, the growth inhibition in assay [1] is 3.75%; in assay [2], 26.6%; in assay [3] it was 12.4%; in assay [4] it was -1.95%; in assay [5], 20.7%; in assay [6], 12.1%.

Consider `CCCCNC(=S)Nn1c(-c2ccccc2)nc2ccccc2c1=O`, for which the growth inhibition in assay [1] was 18.6%; in assay [2], -43%; in assay [3] it was -20.8%; in assay [4], -37.5%; in assay [5], -31.9%; in assay [6], 0.9%.

For `Clc1ccc(-c2cn3c(nc4ccccc43)c(-c3ccccc3)n2)cc1`, the growth inhibition was -7.65% in assay [1]; 1.4% in assay [2]; -10.1% in assay [3]; 2.35% in assay [4]; -22.5% in assay [5]; -16% in assay [6].

`COc1ccc(/C=N/NC(=O)c2ccccc2)c(OC)c1`: the growth inhibition is 17.1% in assay [1]; 0% in assay [2]; 6.65% in assay [3]; 17.7% in assay [4]; 28.2% in assay [5]; 9.3% in assay [6].

Consider `O=C(CCCCl)N1CCCCCC1`, for which the growth inhibition was -5.25% in assay [1]; 11.6% in assay [2]; -17.5% in assay [3]; -37% in assay [4]; 15.1% in assay [5]; 5.7% in assay [6].

As to `Nn1c(N=Nc2c(O)[nH]c3ccccc23)n[nH]c1=S`, the growth inhibition is 45.9% in assay [1]; 5.5% in assay [2]; 57% in assay [3]; 15.9% in assay [4]; 6.35% in assay [5]; 23.9% in assay [6].

For the compound `CCOc1ccccc1NC(=O)/C(=N\NC(C)(C)C)C1C(=O)Nc2ccccc2S1=O` (stereo not drawn), the growth inhibition in assay [1] is -4.3%; in assay [2], -27.9%; in assay [3], -9.85%; in assay [4], 9.2%; in assay [5], -6.9%; in assay [6], 10.1%.

`O=C1N=CN=C2C=CC(Cl)=C(I)C12` (stereo not drawn): the growth inhibition was 0.85% in assay [1]; 16.1% in assay [2]; 19.5% in assay [3]; 5.35% in assay [4]; 29.9% in assay [5]; 4.15% in assay [6].

On to `Cn1c2ccccc2c(=O)c2[nH]c3ccccc3c21`, for which the growth inhibition is 77.1% (active) in assay [1]; 78.5% (active) in assay [2]; 84.2% (active) in assay [3]; 63.5% in assay [4]; 83.3% (active) in assay [5]; 76.8% (active) in assay [6].

With `CC(/C(=N/O)c1ccccc1)N1C(=O)c2ccccc2C1=O` (stereo not drawn), the growth inhibition in assay [1] is -31.1%; in assay [2], -12.9%; in assay [3] it was -4.5%; in assay [4], -27.1%; in assay [5], -3.95%; in assay [6], 5.7%.
